HCV inh: HCV inhibition; Potency, µM (series often up to 41.8 µM), for inactives: at the highest dose activity change, negative = inhibition, usual class: inhibitors; Huh7.5.1 HCVcc-Cre infection, luciferase reporter, 44 h; actives 3.4% (n = 340,000); further: potency means the concentration at half of the fitted maximal effect; on the % scale 0 is the no-effect control and ±100 the full control effect
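Whole-lifecycle infectious HCVcc-Cre system; cells 1,000/well, compound then virus (~0.5 moi) added 4 h after plating, 44 h culture. Luciferase read 15 sec following 15 min substrate incubation, room temp.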
HCMV inh: inhibitors of human cytomegalovirus | HFF cells, HCMV-luciferase reporter, 72 h; hits give low values | actives 4.5% (n = 410,000) | activity change, negative = inhibition, % at 57.5 µM; in the data active means activity change below about -60%; inconclusive means no clear call, values can overlap the other calls; inactive means above about -39%; further: on the % scale 0 is the no-effect control and ±100 the full control effect
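HFF cells seeded 16 h at 37C, treated with compounds, infected with luciferase-reporter HCMV at MOI 1 PFU/cell; luciferase read at 72 h post infection, normalized to buffer-only and Salinomycin controls.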
CHX counter: counter-screen for Shiga toxin inhibitors: cycloheximide protein synthesis inhibition | cell reporter, cycloheximide protein synthesis inhibition counterscreen | max response, % | actives 12% (n = 300,000) | AID 2314; in the data active means max response mostly above about 13%, no sharp cut-off; inactive means mostly below about 14%; further: read at 38.3 µM for the half of the compounds with a filed dose; 0% is about no effect
Pf growth 48h: inhibits P. falciparum growth in the first generation, 48 h; actives 5.9% (n = 310,000); AID 504832; P. falciparum luciferase growth in erythrocytes, 48 h; Potency, µM (series often up to 28.7 µM), for the others: top-dose activity change, negative = inhibition, usual class: inhibitors; further: potency means the concentration at half of the fitted maximal effect; on the % scale 0 is the no-effect control and ±100 the full control effect
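Cell-based growth assay: transgenic P. falciparum expressing firefly luciferase, cultured in red cells within RPMI 1640 containing 0.5% w/v Albumax, 24 mM bicarbonate and gentamycin. A drop in luciferase activity indicates inhibition.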
Shiga inhibitor: inhibitors of Shiga toxin in Vero cells | Vero cells, Shiga toxin protein synthesis inhibition reporter | inhibition, % at 38.7 µM | actives 9.2% (n = 290,000); in the data active means inhibition mostly above about 28%, no sharp cut-off; inactive means mostly below about 43%; further: 0% is about no effect
Pf growth 96h: inhibits malaria parasite growth, 96 h. P. falciparum luciferase reporter growth, 96 h. Potency, µM (series often up to 28.7 µM), for inactives: top-dose activity change, negative = inhibition, actives largely listed as inhibitors. actives 6.9% (n = 320,000). AID 504834; further: potency means the concentration at half of the fitted maximal effect; on the % scale 0 is the no-effect control and ±100 the full control effect
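Readout is luminescence from an integrated firefly luciferase in P. falciparum. Red cells, 2% hematocrit and 0.05% parasitemia final, were cultured with compound through two parasite generations (96 hours) at 37 C, 5% CO2.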
* hit, by the source's call; i = inactive; ? = inconclusive; · = not tested or not shown; + = active, no number; ! = a repeat was not active; [ ] = another dose, or the depositor's remark. An excerpt weighted towards active compounds, which were near 21% of everything screened. Unless noted, the call rests on the fitted dose curve; in most records, active means well fitted inhibition curve with a large enough effect; inconclusive means small, poorly fitted or top-dose-only effect, or another doubt; inactive means no such curve, though single readings can be large or run the other way.

SMILES | HCV inh | HCMV inh | CHX counter | Pf growth 48h | Shiga inhibitor | Pf growth 96h
COc1ccc(/C=C/CN2CCN(CC(C)C)C(CCO)C2)cc1 (stereo unspecified) | 0% | 10 | 13 | ? | 23 | 4.1µM*
CCOC(=O)N/N=C\c1ccc([N+](=O)[O-])s1 | ? | ? | 10 | ? | 42 | ?
Cc1ccc(C(=O)NC2CCCCNC2=O)cc1C (stereo unspecified) | 4% | 98 | 38* | 63% | 64* | 109%
O=C(Nc1ccc(S(=O)(=O)Nc2ccnn2-c2ccccc2)cc1)C(F)(F)F | 21% | 9 | -3 | 1% | 13 | 43%
C/C(=N\NC(=O)c1cccc(S(=O)(=O)Nc2cccc(Cl)c2)c1)c1cccs1 | -9% | -37 | 0 | 13% | -3 | ?
CC(C)Cn1c(SC(C)C(=O)Nc2ccc3c(c2)OCCO3)nc2ccccc2c1=O (stereo unspecified) | -17% | ? | 1 | ? | 4 | ·
Cc1cc(Cl)ccc1OCCCC(=O)Nc1cccnc1 | 9% | -9 | -4 | 1% | -9 | ·
Cc1ccc(C(=O)N2CCN(c3ccccc3)CC2)cc1C | ? | 44 | 27* | 19% | 43* | ·
COc1ccc(-c2cccc(C3CC=CC4C3C(=O)N(Cc3ccccc3)C4c3ccc4ccccc4c3)c2)cc1 (stereo unspecified) | -2% | -13 | 6 | 9.3µM* | 1 | 15µM*
C=C(C)CSc1nnc(-c2cccc(Cl)c2)n1N | -9% | 36 | 42* | 69% | 111* | 38%
CCn1cc(C(=O)O)c(=O)c2cc(F)c(N3CCN(C(=S)NC(=O)c4cccc(C)c4)CC3)cc21 | 9% | 0 | -1 | ? | -9 | -29%
Cc1ccc2oc(-c3cccc(NC(=O)c4ccccn4)c3)nc2c1 | 1% | 26 | · | · | · | ·
Cc1cccc(C(=O)Oc2ccc(/C=N/NC(=O)c3ccccc3O)cc2)c1 | 3% | 0 | 38* | ? | + | 0%
Cc1ccc(-c2csc(N=C(N)N)n2)c(C)c1 | 12% | 31 | 36* | ? | 37* | ?
Cc1ccc(Cn2c(SCC(=O)N3CC(=O)Nc4ccccc43)nc3ccccc3c2=O)cc1 | 10µM* | -76* | 7 | ? | -4 | 13µM*
COc1ccc(-n2ccc(-c3nn(-c4cccc(C(F)(F)F)c4)ccc3=O)n2)cc1 | ? | -11 | 0 | 7.4µM* | -14 | 3.3µM*
COc1ccc(-c2ccc(CCC(=O)O)n2NC(=O)c2cccs2)cc1 | 29% | -33 | 22* | 16% | 0 | 14%
COc1ccccc1CNC(=O)COC(=O)c1cccc(S(=O)(=O)N2CCCC2)c1 | 14% | 13 | 10 | 21% | -4 | 0%
C/C(CC(=O)Nc1cc(C)ccn1)=N\NC(=O)c1cccc(F)c1 | 19% | -6 | 31* | 37% | 110* | 3%
O=C(CN1CCN(C2CCCCC2)CC1)c1ccc2cc[nH]c2c1 | 6% | 27 | -3 | · | -2 | 4.7µM*
COc1ccc(S(=O)(=O)N2CCN(C3Cc4ccccc4C3)CC2)cc1 | -11% | 20 | 8 | 48% | 14 | 10µM*
CCC1NC(=S)NC(C)=C1C(=O)c1ccccc1 (stereo unspecified) | -16% | 8 | -3 | 50% | 28 | 8%
CCCCOc1ccccc1NC(=O)c1ccco1 | ? | -4 | -4 | ? | -5 | -8%
Cc1ccc(N2C(=O)N(CC(=O)Nc3ccccc3C(F)(F)F)C(=O)C2C)cc1 (stereo unspecified) | -29% | -15 | · | -27% | · | 27%
COc1ccc(C(=O)Nc2ccc(C(=O)N3CCC(C)CC3)cc2)cc1OC | -11% | -8 | -3 | ? | 30 | 2.6µM*
SMILES | HCV inh | HCMV inh | CHX counter | Pf growth 48h | Shiga inhibitor | Pf growth 96h
O=S1(=O)CCOCCCN1Cc1ccccc1F | 51% | -12 | -3 | 1% | -2 | 44%
COc1ccc(CCNC(=O)CSc2ccc(-c3cccs3)nn2)cc1OC | -18% | 12 | 6 | 3% | -12 | -25%
N#Cc1c(NC(=O)c2ccc(Cn3cc(Br)cn3)o2)sc2c1CCCCC2 | ? | 15 | 39* | 21% | 103 | ?
CN(Cc1cccs1)C(=O)Cn1cnc2ccccc2c1=O | 6% | -6 | 6 | 274% | 27 | 27%
O=C(CN1CCCC1)Nc1nc(-c2ccc3c(c2)CCN3C(=O)c2ccccc2F)cs1 | 10µM* | · | 20* | 15µM* | 31 | ?
COc1ccc(N2CCN(C(=S)Nc3cc(C)cc(C)c3)CC2)cc1 | 8% | -35 | 2 | 5% | -8 | 41%
CCOc1ccc(Oc2cc(N)cc([N+](=O)[O-])c2)cc1 | 4% | ? | 18 | 16% | 53* | ?
CCOC(=O)N1CCN(Cc2nc3c(c(=O)n(C)c(=O)n3C)n2Cc2ccccc2C)CC1 | 2% | -20 | 1 | 10µM* | -17 | ?
CCN(CC)C(=O)CSC1=C(C#N)C(c2ccco2)C(C(=O)OCCOC)=C(C)N1 (stereo unspecified) | ? | 29 | 3 | ? | 2 | ?
CN(C)/C=C(\C#N)c1nc2ccccc2[nH]1 | 0% | 36 | 13 | 33% | 26 | ?
COc1ccc(NC(=O)Oc2ccccc2)cc1Cl | 2% | -10 | 1 | 13% | 13 | 15µM*
COc1ccc(-c2nc(C#N)c(NCC3CCCO3)o2)cc1OC (stereo unspecified) | ? | 53 | 23* | 1% | 11 | 18%
COc1ccccc1C(=O)NCC(=O)Nc1ccc2c(c1)OCO2 | 3% | -1 | · | 8% | · | 7%
CCOC(=O)CC(NC(=O)c1ccco1)c1ccc(C)cc1 (stereo unspecified) | -6% | -3 | -1 | 3% | 12 | 6.6µM*
O=C(Nc1ccc2oc(-c3ccncc3)nc2c1)c1cccs1 | ? | -11 | 12 | -12% | 24 | ?
Cc1ccc(C2C3CN(C(C)C)CC=C3C(C#N)=C(N)C2(C#N)C#N)cc1 (stereo unspecified) | -9% | -21 | 0 | 8.3µM* | -3 | 0%
COc1ccccc1NC(=O)Cc1nnc(SCC(=O)c2ccccc2)n1C | -13% | 7 | -3 | 4% | 24 | -20%
Cc1ccc2oc(=O)c3cc(C(=O)NCCCN4CCCC(C)C4)sc3c2c1 (stereo unspecified) | ? | -8 | -4 | 4.1µM* | -9 | 21%
COc1ccccc1NC(=O)Cn1cnc2c(oc3ccccc32)c1=O | -3% | 22 | -3 | · | -10 | -40%
C=CCN=C1N[C@@H](c2ccccc2)C(C(=O)OC)=C(C)N1CCOC | 7% | -24 | -3 | 34% | -7 | 10µM*!
O=C(NCCc1c[nH]c2ccccc12)c1cnc2sccn2c1=O | 4% | 133 | 34* | · | 84* | 87%
CCOc1ccccc1NC(=O)c1cc(-c2cc(OC)c(OC)c(OC)c2)nc2ccccc12 | 8.9µM* | 29 | -4 | ? | 9 | ?
COc1ccccc1C1c2ccc3ccccc3c2Oc2ncn(CCN(C)C)c(=N)c21 (stereo unspecified) | 13µM* | -101* | -4 | 3.3µM* | -7 | 2.3µM*

Screens deposited in PubChem by National Center for Advancing Translational Sciences (NCATS).
